Assay outcomes as filed in PubChem BioAssay.
Methyltransferases: Primary Screen for Target Class Profiling of Small Molecule Inhibitors of Methyltransferases; purified enzyme, MTase-Glo SAH luminescence; active compounds read low; calls only at 40 µM; actives 3.9% (n = 25,000); call rule not given here
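Each enzyme was reacted with SAM and its substrate, with compounds tested once at 40 uM; SAH formed was read by MTase-Glo luminescence.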
The depositor's hits bear a star; i = inactive; + = active, no number. Only a selection was taken, and hits are over-represented in it overall. % is scaled to controls: 0 for no effect and ±100 for the full control effect.

SMILES	Methyltransferases
OC[C@H]1O[C@@H](Oc2ccccc2)[C@H](O)[C@@H](O)[C@@H]1O	i
CC1(C(=O)NC2CCCCCC2)Cn2c(cc3sccc32)C(=O)N1CCCc1ccccc1 (configuration not stated)	i
Cc1ccc(Cn2c(=O)c3ccccc3n3c(CCC(=O)NCCc4ccccc4)nnc23)cc1	i
CCCn1c(=O)c2ccc(Cl)cc2n2c(=O)n(CC(=O)Nc3cccc(F)c3)nc12	i
CC(C)CNC(=O)c1ccc2c(=O)n(C)c3nn(CC(=O)Nc4ccc(C(C)C)cc4)c(=O)n3c2c1	i
Cc1ccc(CCNS(=O)(=O)c2ccc3[nH]c(=O)[nH]c3c2)cc1	i
COC(=O)c1ncn2c1C(=O)N(Cc1ccc(OC)cc1OC)C(C)(C(=O)NC1CCCCC1)C2 (configuration not stated)	i
COc1ccc(CCN(C)CCCOc2nsc(-c3ccccc3)n2)cc1OC	+
CC(C)CNC(=O)c1ccc2c(=O)n(Cc3ccccc3)c3nn(Cc4ccccc4Cl)c(=O)n3c2c1	i
CCc1cccc(NS(=O)(=O)c2ccc3[nH]c(=O)[nH]c3c2)c1	i
Cc1cc(C)cc(N2C(=O)c3cc(C(C)(C)C)nn3CC2(C)C(=O)NC2CCCCC2)c1 (configuration not stated)	i
CC1CCCC(NC(=O)C2(C)Cn3c(nc4ccccc43)C(=O)N2Cc2ccc3c(c2)OCO3)C1C (configuration not stated)	i
Cn1c(=O)n(C)c2cc(S(=O)(=O)Nc3ccccc3)c(Cl)cc21	i
Cc1ccc(Cn2c(=O)c3ccccc3n3c(CCC(=O)NCCCN4CCOCC4)nnc23)cc1	i
COc1cccc(CNC(=O)CCc2nnc3n(Cc4ccc(Cl)cc4)c(=O)c4ccccc4n23)c1	i
C[C@](N)(Cc1ccc(O)c(O)c1)C(=O)O	+
COc1cccc(CN2C(=O)c3cc4sccc4n3CC2(C)C(=O)NC2CCC(C)CC2)c1OC (configuration not stated)	i
O=C(CCc1nnc2n(CCc3ccccc3)c(=O)c3ccccc3n12)N1CCC(N2CCCCC2)CC1	+
O=C(NC1CCN(Cc2ccccc2)CC1)C1CCCN(c2cnc3nccnc3c2)C1 (configuration not stated)	i
CCN1C(=O)c2cc(C(=O)NCCCN3CCCCC3)nn2CC1(C)C(=O)NC1CCCC1 (configuration not stated)	i
CC1(C(=O)NCc2ccc(F)cc2)Cn2cnc(C(=O)NCCc3ccc(Cl)cc3)c2C(=O)N1C1CC1 (configuration not stated)	i
CCCN1C(=O)c2cc(C(=O)NCCCOC(C)C)nn2CC1(C)C(=O)NC1CCCC1 (configuration not stated)	i
C=C(C)C(=O)O[C@H]1C[C@@](C)(O)C(=O)CC(O)/C(C)=C\[C@H]2OC(=O)C(=C)[C@H]12 (some centres not stated)	i
Cc1ccc(NC(=O)Cn2nc3n(CC(C)C)c(=O)c4ccccc4n3c2=O)cc1C	i
CC1=NOC(C(=O)N2CCCn3nc(C(=O)NCCN(C)C)cc3C2)C1 (configuration not stated)	i
SMILES	Methyltransferases
O=C(O)c1cccc(CN2C(=O)/C(=C(\c3ccccc3)c3ccc(Cl)cc3)c3ccccc32)c1	+
NC(=O)COc1cccc(CN2CCN(c3ccc(F)cc3F)CC2)c1	i
Cc1cc2c(cc1Cl)N(C(=O)Nc1ccnc3ccccc13)CC2	+
CC(C)(C[C@@](O)(Cc1cc2ccncc2[nH]1)C(F)(F)F)c1cc(F)ccc1O	+
Cc1ccc(N2C(=O)c3nc4ccccc4n3CC2(C)C(=O)NC2CCC(C)CC2)cc1 (configuration not stated)	i
COc1ccc(CN2C(=O)c3cc4sccc4n3CC2(C)C(=O)NC2CCC(C)CC2)cc1OC (configuration not stated)	+
Cc1nn2c(c1-c1cccnc1N1CCOCC1)N(C(=O)c1cc3ccccc3n1C)CCC2	i
O=C(CCn1ccc2cc(S(=O)(=O)N3CCCCC3)ccc21)NCc1cccs1	i
COc1ccc(N2C(=O)c3cc4ccc(OC)cc4n3CC2(C)C(=O)NC2CCCCC2)c(OC)c1 (configuration not stated)	i
CN(C)C/C=C/C(=O)Nc1cccc(C(=O)Nc2ccc(Nc3nccc(-c4cccnc4)n3)cc2)c1	+
C=C1C(=O)O[C@@H]2CC(C)=C([C@@H](C)CCCO)[C@@H](OC(=O)C(C)C)[C@H]12	+
CCCn1c(=O)c2ccc(C(=O)NC(C)C)cc2n2c(=O)n(CC(=O)c3ccc(C)cc3C)nc12	i
COc1cc(C2Oc3c(OC)cc(CCCO)cc3C2CO)ccc1O[C@H]1O[C@H](C)[C@@H](O)[C@H](O)[C@@H]1O (some centres not stated)	i
C=CCc1ccc(O[C@@H]2O[C@H](CO)[C@@H](O)[C@H](O)[C@H]2O)c(O[C@@H]2O[C@H](CO)[C@@H](O)[C@H](O)[C@H]2O)c1	i
CC1(C(=O)NCc2ccccc2)Cn2c(cc3occc32)C(=O)N1Cc1ccc(Cl)cc1 (configuration not stated)	i
Cn1ncc2c(C(=O)NC3CCCCCC3)cc(C(C)(C)C)nc21	i
CCCn1c(=O)c2ccc(C(=O)NC3CCCCC3)cc2n2c(=O)n(C)nc12	i
CC(Cc1ccco1)NC(=O)c1cc2n(n1)CCCN(Cc1ccccc1)C2=O (configuration not stated)	i
COCc1nc(-c2ccc(OC3CN(C(=O)NCc4ccc(OC)cc4)C3)cc2)no1	i
Cn1c(=O)c2ccc(C(=O)NC3CCCC3)cc2n2c(SCC(=O)Nc3ccc(Cl)cc3)nnc12	i
COc1ccc(CNC(=O)Cn2ccc3cc(S(=O)(=O)N4CCC(C)CC4)ccc32)cc1	i
CC(=O)/C=C/C1(O)C(C)=CC(=O)CC1(C)C (configuration not stated)	i
O=C(CCn1ccc2cc(S(=O)(=O)N3CCCCC3)ccc21)NCc1ccccc1	i
CC(C)n1c(=O)c2ccc(C(=O)NC3CCCCC3)cc2n2c(=O)n(Cc3ccc(F)cc3)nc12	i
CC1=C(C(=O)OC2CCCCC2)C(c2ccc([N+](=O)[O-])cc2)C2=C(CC(C)(C)CC2=O)N1 (configuration not stated)	+
CN(C)c1nc(NC2CCC(NCCc3ccc(Br)cc3OC(F)(F)F)CC2)nc2ccccc12 (configuration not stated)	+
CC(=O)c1ccc(O[C@@H]2O[C@H](CO[C@@H]3OC[C@@H](O)[C@H](O)[C@H]3O)[C@@H](O)[C@H](O)[C@H]2O)cc1	i
CC1(C(=O)NC2CCCCCCC2)Cn2c(cc3sccc32)C(=O)N1Cc1ccccc1 (configuration not stated)	i
CC(C)n1nc(CNC(=O)Cc2ccc(F)cc2)c2ccccc21	i
Cc1cc(C)cc(NC(=O)Cn2nc3n(Cc4ccc(F)cc4)c(=O)c4ccccc4n3c2=O)c1	i
